Consider 36 compounds from the supplement of paper PMC12339681.

Molecules are shown by their SMILES. Where a name gives a salt, the structure may show the parent alone.

This experiment concerns PBMC-derived induced microglia-like cells (piMGLC). In words: synaptosome phagocytic index relative to DMSO control (fraction of DMSO); higher = more phagocytosis. To be noted: concentration: 10 uM (2 uM for compounds listed in Table S2); pretreatment time: 24 h; assay time: 3 h.
Consider `O=NN(CCCl)C(=O)NC1CCCCC1` [Lomustine], for which the synaptosome phagocytic index is 0.897.

As for `Nc1ccn([C@@H]2CS[C@H](CO)O2)c(=O)n1` [Lamivudine], the synaptosome phagocytic index amounted to 0.89.

With `CO[C@H]1C[C@@H]2CC[C@@H](C)[C@@](O)(O2)C(=O)C(=O)N2CCCC[C@H]2C(=O)O[C@H]([C@H](C)C[C@@H]2CC[C@@H](O)[C@H](OC)C2)CC(=O)[C@H](C)/C=C(\C)[C@@H](O)[C@@H](OC)C(=O)[C@H](C)C[C@H](C)/C=C/C=C/C=C/1C` [Rapamycin], the synaptosome phagocytic index was 0.285.

Turning to `Cc1ccc(N2CCN(Cc3nc4ccccc4[nH]3)CC2)cc1C`, the synaptosome phagocytic index was 1.03.

As for `COc1cc(C(=O)NCc2ccc(OCCN(C)C)cc2)cc(OC)c1OC` [Trimethobenzamide_hydrochloride], the synaptosome phagocytic index turned out to be 1.24.

With `C[C@@H](C(=O)O)c1ccc(-c2ccccc2)c(F)c1` [Tarenflurbil], the synaptosome phagocytic index came out at 1.11.

`C[C@@H]1CN(c2cccnc2F)C(=O)c2cc(COc3ccc(Cl)cn3)nn21`: the synaptosome phagocytic index came to 1.13.

As to `CN1CCN(C2=Nc3ccccc3Nc3ccccc32)CC1` [Deschloroclozapine], the synaptosome phagocytic index was determined as 0.876.

On to `OC(CN1CCN(c2cccc(Cl)c2)CC1)C(c1ccccc1)c1ccccc1` (stereo unspecified), for which the synaptosome phagocytic index is 1.01.

On to `O=C(NC1CCCCC1)N(Cc1ccccc1)CC1CCNCC1`, for which the synaptosome phagocytic index stood at 0.882.

Consider `N#Cc1ccc2[nH]cc(CCCCN3CCN(c4ccc5oc(C(N)=O)cc5c4)CC3)c2c1` [Vilazodone], for which the synaptosome phagocytic index worked out at 0.195.

For `CCCCN1CCCCC1C(=O)Nc1c(C)cccc1C` (stereo unspecified) [Bupivacaine_(hydrochloride)], the synaptosome phagocytic index stood at 0.836.

In the case of `CCN(CC)CC(=O)Nc1c(C)cccc1C` [Lidocaine], the synaptosome phagocytic index came to 0.907.

In the case of `CCN1CCN(Cc2ccc(Nc3ncc(F)c(-c4cc(F)c5nc(C)n(C(C)C)c5c4)n3)nc2)CC1` [Abemaciclib], the synaptosome phagocytic index stood at 0.228.

Turning to `Nc1nc2c(ncn2COC(CO)CO)c(=O)[nH]1` [Ganciclovir], the synaptosome phagocytic index is 0.98.

Take `CNCCCC1c2ccccc2C=Cc2ccccc21` [Protriptyline_(hydrochloride)]: the synaptosome phagocytic index turned out to be 0.93.

On to `NC(=O)c1ccc(OCCCN2CC3CCCC3C2)cc1` (stereo unspecified), for which the synaptosome phagocytic index was determined as 0.933.

`CCOCc1cc(OC)c(-c2ccc(C[C@H](NC(=O)c3c(F)cccc3F)C(=O)O)cc2)c(OC)c1` [Firategrast]: the synaptosome phagocytic index is 0.931.

`O=C1N=C(O)NC1(c1ccccc1)c1ccccc1` [Phenytoin_(sodium)]: the synaptosome phagocytic index came out at 0.725.

In the case of `O=c1c(-c2ccc(O)cc2)coc2cc(O)ccc12` [Daidzein], the synaptosome phagocytic index is 0.94.

On to `C[C@H]1COCCN1c1nc(-c2cnc(N)cc2C(F)F)nc(N2CCOCC2)n1`, for which the synaptosome phagocytic index stood at 0.366.

In the case of `CCN(CC)CC#CCOC(=O)C(O)(c1ccccc1)C1CCCCC1` (stereo unspecified) [Oxybutynin], the synaptosome phagocytic index came out at 0.889.

For `CS(=O)(=O)c1ccc(C2=C(c3ccccc3)C(=O)OC2)cc1` [Rofecoxib], the synaptosome phagocytic index stood at 1.08.

Consider `NC12CC3CC(CC(C3)C1)C2` [Amantadine_(hydrochloride)], for which the synaptosome phagocytic index amounted to 1.02.

In the case of `CC(C)(C)c1cnc(CSc2cnc(NC(=O)C3CCNCC3)s2)o1`, the synaptosome phagocytic index was 0.572.

As to `N[C@@H]1CONC1=O` [D-Cycloserine], the synaptosome phagocytic index was 0.834.

With `O=C1N[C@@H](Cc2cnc[nH]2)C(=O)N2CCC[C@@H]12` [Cyclo(his-pro)_(TFA)], the synaptosome phagocytic index was 0.449.

Consider `CO/N=C(\C(=O)N[C@@H]1C(=O)N2C(C(=O)O)=C(C[N+]3(C)CCCC3)CS[C@H]12)c1csc(N)n1` [Cefepime_(Dihydrochloride_Monohydrate)], for which the synaptosome phagocytic index came to 0.597.

Regarding `CC(CN(C)C)CN1c2ccccc2CCc2ccccc21` (stereo unspecified) [Trimipramine_(maleate)], the synaptosome phagocytic index was 0.449.

As to `C[C@@H]1O[C@@H]1P(=O)(O)O` [Fosfomycin_(sodium)], the synaptosome phagocytic index is 1.11.

As to `CS(=O)(=O)OCCCCOS(C)(=O)=O` [Busulfan], the synaptosome phagocytic index was determined as 0.829.

For `CCCN[C@H]1CCc2nc(N)sc2C1` [Pramipexole_(dihydrochloride_hydrate)], the synaptosome phagocytic index turned out to be 0.763.

Turning to `CCCN(CCC)S(=O)(=O)c1ccc(C(=O)O)cc1` [Probenecid], the synaptosome phagocytic index was 0.701.

For `Nc1ccn([C@@H]2O[C@H](CO)[C@@H](O)[C@@H]2O)c(=O)n1` [Cytarabine], the synaptosome phagocytic index came to 0.44.

Regarding `COc1cc2nc(C3CC3)nc(N3CCN(c4ccccc4OC)CC3)c2cc1OC`, the synaptosome phagocytic index turned out to be 0.0572.

As to `CCCc1nc(C)c2c(O)nc(-c3cc(S(=O)(=O)N4CCN(CC)CC4)ccc3OCC)nn12` [Vardenafil_(hydrochloride)], the synaptosome phagocytic index turned out to be 1.16.
